Results published in PubChem BioAssay.
Entries with a potency or affinity are not part of this list. The source made the active and inactive calls. No rule for the calls is given here.

Assay: A2780 cell killing – plate reader, dry powder samples, cytotoxicity control, dose response (AID 743046);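 also: 0% = neutral control wells and -100% = cytotoxic reference compound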
Conditions: A2780 ovarian cancer cytotoxicity; series mostly up to 35 µM; activity change, negative = cytotoxicity: at the top concentration
For `C[C@@H]1CCCCO[C@H](CN(C)C(=O)Nc2ccc(C(F)(F)F)cc2)[C@@H](C)CN([C@@H](C)CO)C(=O)c2cc(NC(=O)Nc3ccc(C(F)(F)F)cc3)ccc2O1`, the “activity change, negative = cytotoxicity” value was 3.71% (inactive).
With `CC(C)NC(=O)N(C)C[C@H]1OCCCC[C@@H](C)Oc2ccc(NC(=O)Nc3ccc(C(F)(F)F)cc3)cc2C(=O)N([C@@H](C)CO)C[C@H]1C` the “activity change, negative = cytotoxicity” value was 12% (inactive).
With `C[C@@H]1CN([C@H](C)CO)C(=O)c2cc(NC(=O)Nc3cccc4ccccc34)ccc2O[C@@H]1CN(C)C(=O)Nc1cccc2ccccc12` the “activity change, negative = cytotoxicity” value was 12.5% (inactive).
In the case of `C[C@@H]1CN([C@H](C)CO)C(=O)c2cccc(NC(=O)Nc3cccc4ccccc34)c2O[C@@H]1CN(C)S(=O)(=O)c1ccc(Cl)cc1`, the “activity change, negative = cytotoxicity” value is reported as 6.87% (inactive).
With `C[C@H]1CCCCO[C@H](CN(C)Cc2ccc(C(F)(F)F)cc2)[C@@H](C)CN([C@@H](C)CO)C(=O)c2cc(NS(=O)(=O)c3ccc(F)cc3)ccc2O1` the “activity change, negative = cytotoxicity” value was -10.4% (inactive).
With `C[C@@H]1CN([C@H](C)CO)C(=O)c2cc(NC(=O)Nc3ccc(F)cc3)ccc2O[C@@H](C)CCCCO[C@@H]1CN(C)Cc1ccc(Cl)c(Cl)c1` the “activity change, negative = cytotoxicity” value was -22.6% (inactive).
For `C[C@H](CO)N1C[C@H](C)[C@@H](CN(C)S(=O)(=O)c2cccc(F)c2)OCc2ccccc2-c2c(n(C)c3ccccc23)C1=O`, the “activity change, negative = cytotoxicity” value was -6.81% (inactive).
For `C[C@@H]1CN([C@H](C)CO)C(=O)c2cc(NC(=O)Cc3ccccc3)ccc2O[C@@H](C)CCCCO[C@@H]1CN(C)Cc1ccc(C(F)(F)F)cc1`, the “activity change, negative = cytotoxicity” value was -0.026% (inactive).
For `C[C@@H]1CN([C@H](C)CO)C(=O)CCCn2cc(nn2)CO[C@H]1CN(C)C(=O)Nc1ccc(-c2cccs2)cc1`, the “activity change, negative = cytotoxicity” value was 1.35% (inactive).
With `C[C@H]1CCCCO[C@H](CN(C)C(=O)C2CCCCC2)[C@@H](C)CN([C@@H](C)CO)C(=O)c2cc(NS(=O)(=O)c3ccc(Cl)cc3)ccc2O1` the “activity change, negative = cytotoxicity” value was 17.6% [at 16 µM] (inactive).
With `C[C@@H]1CCCCO[C@@H](CN(C)S(=O)(=O)c2ccc(F)cc2)[C@H](C)CN([C@H](C)CO)C(=O)c2cc(NS(=O)(=O)c3ccc(Cl)cc3)ccc2O1` the “activity change, negative = cytotoxicity” value was 7.25% (inactive).
For `Cc1noc(C)c1S(=O)(=O)Nc1ccc2c(c1)C(=O)N([C@H](C)CO)C[C@@H](C)[C@H](CN(C)C(=O)Nc1ccc(C(F)(F)F)cc1)OCCCC[C@@H](C)O2`, the “activity change, negative = cytotoxicity” value was -20% (inactive).
For `C[C@@H]1CCCCO[C@H](CN(C)Cc2ccc(C(F)(F)F)cc2)[C@H](C)CN([C@@H](C)CO)C(=O)c2cc(NS(=O)(=O)c3ccc(Cl)cc3)ccc2O1`, the “activity change, negative = cytotoxicity” value was -0.075% (inactive).
